Compound activity (PubChem)
p-CIP stab down: p/CIP protein destabilization; Q05BA5; 290,000 compounds, 0.01% hits; decrease of EGFP signal, % at 10 µM; F442A p/CIP-EGFP cells, EGFP fluorescence, 16 h;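 active means EGFP signal decrease of at least 30% at 10 µM or well 3 SD below plate mean, unless failing retest; inactive means the rest, including hits failing retest or dose response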
beta cell repl: induces beta-cell replication in MIN6 cells. MIN6 cells proliferation, ATPlite luminescence, 48 h; cells starved in 0.2% serum; 100% = growth in 10% serum. proliferation, % at 10 µM. 330,000 compounds, 0.29% hits;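 active means compounds whose signal lies at least 3.5 SD above the mean of all wells on their plate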
V-ATPase pHluor: alters yeast V-ATPase proton transport | S. cerevisiae, pHLuorin cytosolic pH fluorescence | response, % at 10 µM | 350,000 compounds, 0.37% hits | AID 504577; in the data active means response mostly above about 7.3%, no sharp cut-off; inactive means mostly below about 5.4%; further: actives read high
CR mimetic SO: caloric restriction mimetics inhibiting age-related superoxide in yeast; AID 2690; S. cerevisiae aged cells, superoxide DHE fluorescence; hits give low values; superoxide response (% of plate mean), % at 10 µM; 330,000 compounds, 0.18% hits;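 active means superoxide response under a set limit, about three screen SD below normal, cut at about 65% in these data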;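 further: yeast aged for seven days with compound at 30 °C before DHE staining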
H9c2 protect: modulators protecting cardiomyocytes from myocardial damage. H9c2 cardiomyocytes, H2O2 injury protection, ATPLite, 2 h. 360,000 compounds, 0.63% hits. protection from H2O2 cell death, % at 20 µM;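 active means compounds giving at least 50% protection of heart cells from peroxide-induced death in the single-dose screen, raw or plate-pattern-corrected value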
HSV replic up: HSV replication enhancement; maximum fold increase; HSV replication augmentation in cells, fold increase; 220,000 compounds, 0.005% hits; AID 1956; in the data active means maximum fold increase above about 1.5; inconclusive means no clear call, values can overlap the other calls; tested in PC3 cells
Numbers stand for hits; – = inactive; ? = inconclusive; · = not tested or not shown. Hits are enriched below; roughly 1.4% of the tested compounds scored in any of these assays.

SMILES | p-CIP stab down | beta cell repl | V-ATPase pHluor | CR mimetic SO | H9c2 protect | HSV replic up
CCCCN(CCCC)c1nc(-c2ccncc2)nc2ccccc12 | – | – | – | 65.4 | – | –
COc1ccc(-c2oc3c(OC)c(OC)c(OC)c(O)c3c(=O)c2OC)cc1OC | – | – | – | – | 72 | –
Cc1cccc(CNc2ccc(S(=O)(=O)N3CCCCC3)cc2)c1 | · | – | – | – | – | ·
CCOC(=O)Cc1csc(NC(=O)COc2ccc(C)cc2)n1 | – | – | – | – | – | –
Cc1ccc2cccc(N=Cc3c(C)[nH]n(-c4ccccc4)c3=O)c2n1 | – | · | – | – | 63.0 | –
CCOC(=O)c1sc2nc[nH]c(=O)c2c1C | – | – | – | – | – | –
C/C(=N\NC(=O)c1nnn(-c2nonc2N)c1CN1CCCCC1)c1ccccc1O | – | – | – | – | 63.2 | ·
Cc1ccc(NCc2ccc(O)c3ncccc23)cc1 | – | – | – | – | 81.8 | –
CCCCCC(=O)N1C[C@@H](n2cc(-c3ccc(F)cc3)nn2)[C@H](O)C[C@@H]1c1ccc(Cl)cc1 | · | · | – | · | – | ·
O=C(CSc1n[nH]c(-c2ccccc2)n1)NCc1cccc(C(=O)O)c1 | – | – | – | – | – | –
O=c1[nH]c2cc3c(cc2cc1CN(Cc1nnnn1CC1CCCO1)C1CCCCC1)OCO3 (configuration not stated) | – | – | – | – | 57 | ·
CCOCCn1ccc2c(OCC(=O)Nc3cc(OC)ccc3OC)cccc2c1=O | · | – | – | – | 52.6 | ·
CC(Oc1ccc(F)cc1)C(=O)Nc1nc(-c2ccccn2)cs1 (configuration not stated) | · | – | – | – | 67 | ·
CCOC(=O)Cn1c(=NC(=O)c2cc(-c3cccs3)nc3ccccc23)sc2cc(S(N)(=O)=O)ccc21 | – | – | – | – | 75 | –
COc1ccc(OC)c(CCNC(=O)c2ccc(CS(=O)(=O)c3ccc(Br)cc3)o2)c1 | – | – | – | – | – | –
COc1cc(NC(=O)c2csc(-c3ccncc3)n2)cc(C(=O)Nc2cccc(C(F)(F)F)c2)c1 | – | – | – | – | 59 | –
Cc1ccc(NS(=O)(=O)c2ccc(C(=O)Nc3nncs3)cc2)cc1 | · | – | – | – | – | ·
COc1ccc(C2=NS(=O)(=O)N(C)C(C(=O)Nc3ccc(F)cc3F)=C2)cc1 | – | – | – | – | – | ·
O=C(CSc1nnc(-c2ccccc2)n1Cc1ccccc1)NNC(=O)c1ccccc1O | – | – | – | – | 59.2 | –
COc1ccc2[nH]c(=O)c(CN(CCc3ccccc3)Cc3nnnn3CC3CCCO3)cc2c1 (configuration not stated) | – | – | – | – | 76 | –
C/C(=N\NC(=O)c1nnn(-c2nonc2N)c1CSc1ccc(C)cc1)c1cccnc1 | · | · | – | · | 55.3 | ·
Cc1cc(C(=O)Nc2ncn[nH]2)ccc1[N+](=O)[O-] | – | – | – | – | – | –
Cc1ccc(S(=O)(=O)NCCNS(=O)(=O)c2ccc(C)cc2)cc1 | – | – | 338 | – | – | ·
O=c1c(O)c(-c2ccc(O)c(O)c2)oc2cc(O)cc(O)c12 | – | – | – | – | 94.8 | ·
Cc1cc(C)c(OCC(=O)Nc2nc(-c3ccccn3)cs2)c(C)c1 | – | – | – | – | 63 | –
SMILES | p-CIP stab down | beta cell repl | V-ATPase pHluor | CR mimetic SO | H9c2 protect | HSV replic up
C/C(=N\NC(=O)c1nnn(-c2nonc2N)c1CN(C)c1ccccc1)c1ccccc1O | – | – | – | – | 56.7 | ·
COc1ccc2c(n1)Sc1nc3ccccc3nc1N2 | – | · | – | 58.9 | – | ?
O=C(C#Cc1ccccc1)c1ccc([N+](=O)[O-])cc1 | – | – | 12 | · | – | ·
CC1CCCN(CCOc2ccc3ccccc3c2Br)C1 (configuration not stated) | – | – | – | – | – | –
COc1ccc(S(=O)(=O)N2CCN(c3cnccn3)CC2)cc1OC | · | – | 16.4 | – | – | ·
CCOc1ccc2[nH]c(=O)c(CN(Cc3cccs3)C(CC)c3nnnn3C(C)(C)CC)cc2c1 (configuration not stated) | – | · | – | · | 67 | –
OCCCNc1ncnc2c1ncn2[C@H]1CN(C2CCCC2)C[C@@H](CO)O1 | · | · | · | · | – | ·
COC(=O)Cn1c(=NC(=O)c2cc(-c3cccs3)nc3ccccc23)sc2cc(S(N)(=O)=O)ccc21 | – | – | – | – | 66 | –
NCCC(=O)NCCc1cnc[nH]1 | · | – | 23 | – | – | ·
COCCN1C(=O)C(=O)/C(=C(/O)c2ccc(S(=O)(=O)N3CCOCC3)cc2)C1c1ccc(C(C)C)cc1 (configuration not stated) | – | · | · | · | · | –
COC(=O)c1[nH]c2c(c1C)C(=O)CC(c1ccc(OC)c(OC)c1)C2 (configuration not stated) | – | – | – | – | – | ·
NNC(=O)Cn1c(-c2ccccc2)cc2ccccc21 | – | – | – | – | – | ·
CN(NC1OC(=O)c2ccccc21)c1ccc(C(F)(F)F)cc1[N+](=O)[O-] (configuration not stated) | – | – | – | – | – | –
COc1cccc(-c2nnc(NC(=O)c3ccc(Cl)s3)o2)c1 | – | – | – | – | 58.2 | ·
COc1cc(/C=C2\SC(N3CCc4ccccc4C3)=NC2=O)cc(OC)c1OC | – | – | – | – | 52 | –
O=C(c1ccccc1F)N1CCN(S(=O)(=O)c2ccc3ccccc3c2)CC1 | – | – | – | – | – | ·
CC(=O)OCc1nc2ccccc2s1 | – | – | – | – | – | –
CCCCOc1ccc(/C=C/C(=O)NC2=Nc3ccccc3NC(C)=C2C(=O)OCC)cc1OC | – | – | – | – | – | –
COc1ccc(Nc2nc(Nc3ccc(OC)cc3)nc(-n3[nH]c(=O)c(C)c3C)n2)cc1 | – | – | – | – | 92 | –
CC1=CN2C(=N)/C(=C/c3ccc([N+](=O)[O-])o3)C(=O)N=C2S1 | – | · | 143 | – | – | ?
NC(=O)c1cccc2c1C(=O)N(C1CCCCC1)C2 | – | – | – | – | 78 | –
O=C(NNC(=O)c1cc(Br)ccc1Cl)c1csc(N2CCOCC2)n1 | – | – | – | – | – | ·
COc1ccc(-c2oc(=O)c3cc(OC)c(OC)cc3c2C#CCCO)cc1 | · | – | – | – | 66 | ·
CCOc1ccc(C(=O)COC(=O)Cn2[nH]c(=O)c3ccccc3c2=O)cc1 | · | · | – | · | 78.4 | ·
O=C(CSc1nnc(-c2cccnc2)o1)c1cc2ccccc2oc1=O | – | – | – | – | 51 | –
SMILES | p-CIP stab down | beta cell repl | V-ATPase pHluor | CR mimetic SO | H9c2 protect | HSV replic up
CCC(=O)Nc1cccc(NC(=O)CSc2nc3c(c(=O)n(C)c(=O)n3C)n2C)c1 | – | – | – | – | – | ·
CN1C=CC(C(C(N)=O)c2ccccc2)c2ccccc21 (configuration not stated) | · | · | – | · | – | ·
COc1ccccc1Cc1c(-c2ccco2)nc2c(C)cc(Br)cn12 | · | · | · | · | – | ·
CC(CCc1ccco1)NC(=O)CSc1cc(=O)n(C)c2ccccc12 (configuration not stated) | – | – | – | – | – | –
O=C(CCc1ccc(O)c(O)c1)N/N=C/c1ccc2c(c1)OCO2 | – | – | – | – | 87 | ·
O=C(NC1CCCCC1)c1ccc2c(c1)OCO2 | – | – | – | – | – | ·
O=C(NNC(=O)c1cc2cc(Br)ccc2oc1=O)c1ccc(O)cc1O | – | – | – | – | 77 | –
